Shown are actives, neighbours in structure and some others; about 7.9% of the full set was active somewhere.
HT1080 IDH1KD tx = qHTS for induction of synthetic lethality in tumor cells producing 2HG: qHTS for the HT-1080-IDH1KD cell line | HT-1080 IDH1 knockdown viability, ATP luminescence, 48 h | Potency, µM (highest dose often 46.1 µM), actives largely listed as cytotoxic | 360,000 compounds, 2% hits | AID 686971, 2013
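Cytotoxicity counter-line: IDH1KD HT-1080, 48 h, CellTiter-Glo. Curves classed by r2, magnitude and activity.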
SW480 rereplic = A quantitative high throughput screen for small molecules that induce DNA re-replication in SW480 colon adenocarcinoma cells. Potency, µM (highest dose often 46.1 µM), most hits filed as activators. 340,000 compounds, 1.8% hits. AID 624297, 2012. SW480 DNA re-replication, Hoechst DNA content imaging, 48 h; note: nearly all actives have a fitted effect of over 55% in size
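Quantitative HTS format with DMSO vehicle controls; 48 hr drug incubation at 37 C, then 40 min Hoechst staining and scanning imager measurement at 405 nm excitation.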
KB-3-1 cytotox = qHTS assay for MDR1-selective chemotherapeutics: Primary screen using the parental adenocarcinoma cell KB-3-1. 400,000 compounds, 1.4% hits. AID 1347075, 2019. Potency, µM (titrated, usually from 46.1 µM), actives largely listed as cytotoxic. KB-3-1 viability, CellTiter-Glo ATP luminescence, 72 h; note: nearly all actives have a fitted effect of over 60% in size
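KB-3-1 parental drug-naive adenocarcinoma cells in DMEM/10% FBS, incubated 72 h at 37 C with pin-transferred compounds across a concentration series. Viability by CellTiter-Glo luminescence; concentration-response curves fitted after normalization.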
MCF10A rerep = A quantitative high throughput screen for small molecules that induce DNA re-replication in MCF 10a normal breast cells. MCF 10A DNA re-replication, Hoechst nuclear intensity, 48 h. Potency, µM (doses to about 46.1 µM), most hits filed as activators. 350,000 compounds, 2.9% hits; note: nearly all actives have a fitted effect of over 50% in size
HT1080-NT tox = qHTS for induction of synthetic lethality in tumor cells producing 2HG: qHTS for the HT-1080-NT fibrosarcoma cell line; HT-1080-NT fibrosarcoma viability, CellTiter-Glo ATP luminescence, 48 h; 360,000 compounds, 1.6% hits; Potency, µM (top dose mostly 46.1 µM), actives largely listed as cytotoxic;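 note: NT is the 2HG producing partner of a matched IDH1 knockdown line; nearly all actives have a fitted effect of over 55% in size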
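750 cells/well, RPMI + 5% FBS; 2 h settle, compound pin-transfer, 48 h at 37 degrees C. CellTiter-Glo 10 min RT, luminescence. Normalized to DMSO and media-only wells.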
KB-V1 cytotox = qHTS assay for MDR1-selective chemotherapeutics: Primary screen using the drug-selected MDR subline cells KB-V1 | KB-V1 MDR cells viability, CellTiter-Glo, 72 h | 400,000 compounds, 3.4% hits | Potency, µM (top dose mostly 46.1 µM), actives largely listed as cytotoxic; note: nearly all actives have a fitted effect of over 60% in size
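KB-V1 cells (P-gp-expressing MDR subline of KB-3-1) in phenol-red-free DMEM with 10% FBS were exposed to library compounds over a concentration series for 72 h at 37 degrees C. Viability read by CellTiter-Glo luminescence; concentration-effect curves fitted after normalization.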
A number is an active result; - = inactive; ? = inconclusive; . = no result given; [ ] = another dose, or the depositor's remark. Calls come from the whole dose curve; as a rule, active = well fitted curve in the direction sought with a large enough effect; inconclusive = small, poorly fitted or top-dose-only effect, or another doubt; inactive = no such curve, though single readings can be large; an effect the other way counts as inactive or inconclusive.

SMILES	HT1080 IDH1KD tx	SW480 rereplic	KB-3-1 cytotox	MCF10A rerep	HT1080-NT tox	KB-V1 cytotox
CCOC(=O)NC(C(Cl)(Cl)Cl)S(=O)(=O)c1ccccc1 (configuration not stated)	?	?	-	?	?	-
COc1ccc(OCC(=O)NCc2nc(-c3ccccc3)no2)cc1	-	-	-	?	-	-
COc1ccc(S(=O)(=O)N2CCCCC2)cc1NC(=O)Cc1sc(C)nc1-c1ccc(F)cc1	-	-	-	-	-	?
CC1CCN(C(=O)COC(=O)c2ccc(Br)o2)CC1	-	-	?	-	-	-
O=C(COC(=O)c1cc([N+](=O)[O-])ccc1NCCO)NCc1cccs1	-	-	-	0.65µM	-	-
O=C(NN=C1CCCC1)c1n[nH]c2c1CCC2	3.7µM	?	?	?	2.6µM	?
COC(=O)C1=C(C)N(c2cccc(OC)c2)C(=O)/C1=C\c1ccco1	-	-	-	-	-	-
CCOC(=O)/C=C1\NC(C)(C)Cc2cc(OC)c(OC)cc21	-	-	-	-	-	-
CCCN1CN(c2ccccc2)C(=S)N(c2ccccc2)C1	-	3.7µM	-	-	-	-
Cc1onc(-c2c(F)cccc2Cl)c1C(=O)O/N=C(\N)c1ccc([N+](=O)[O-])o1	12µM	-	-	?	-	?
Cc1cc(CNC(=O)c2cccc3c2C(=O)c2ccc(-c4ccc(F)cc4OCc4ccccc4)cc2S3(=O)=O)c(C(F)(F)F)o1	-	-	-	?	-	-
Cc1cccc(OCCN2C(=O)c3ccccc3C2=O)c1	-	-	-	-	-	?
Cc1c(C(=O)N/N=C/c2cccnc2)sc(=S)n1C	-	?	-	-	-	-
COc1ccccc1NC(=O)CSc1nnc(Cc2cccn2C)n1CCc1ccccc1	-	-	-	-	-[9.24 µM]	-
CN(C(=O)COC(=O)c1n[nH]c(=O)c2ccccc12)c1ccccc1	-	-	-	-	-	-
CN(CC(=O)Nc1ccccc1C(F)(F)F)C(=O)COc1ccccc1Cc1ccccc1	-	?	-	-	-	8.2µM
Cc1ccc(NC(=O)C(C)NS(=O)(=O)c2ccc(F)cc2)cc1C (configuration not stated)	-	-	-	-	-	-
N#CCCSc1ncnc2c1oc1ccccc12	?	-	?	-	-	11.6µM
CCCCCCN[C@H]1CCC2C3CC=C4C[C@@H](O)CC[C@]4(C)C3CC[C@@]21C (some centres not stated)	?	8.2µM	?	?	-	?
COC(=O)c1ccc(NS(=O)(=O)c2ccc3[nH]c4c(c3c2)CCCC4)cc1	.	.	-	.	.	-
CN(C)c1ccc(/C=C/N2C=CCc3c2ccc2ccccc32)cc1	.	.	0.581µM	.	.	?
O=C1C2C3c4ccccc4C(Br)(c4ccccc43)C2C(=O)N1c1ccccc1O (configuration not stated)	-	18µM	-	-	-	-
Cc1cc(SCC(=O)c2cccs2)n2nc(C)c(-c3ccccc3)c2n1	?	?	-	?	-	20.6µM
COc1ccc(C(=O)NC2CCCc3ccccc32)cc1S(=O)(=O)N1CCOCC1 (configuration not stated)	-	10µM	-	-	-	?
CCCOc1ccc(F)cc1-c1cc(C(=O)NCc2ccccc2OC)[nH]n1	-	.	-	.	-	-
SMILES	HT1080 IDH1KD tx	SW480 rereplic	KB-3-1 cytotox	MCF10A rerep	HT1080-NT tox	KB-V1 cytotox
O=C(C1CCCN(S(=O)(=O)c2ccccc2[N+](=O)[O-])C1)N1CCN(c2ccccc2)CC1 (configuration not stated)	-	-	-	-	-	5.8µM
Cc1nn2cc(-c3cccc(Cl)c3)cnc2c1Br	?	?	-	?	-	?
Cc1ccc(C(C2=C(O)CC(C)(C)CC2=O)C2C(=O)CC(C)(C)CC2=O)o1 (configuration not stated)	-	-	-	-	-	-
Nc1cccc2c1C(=O)N(CCOc1ccccc1F)C2=O	-	?	-	18µM	-	-
Fc1ccc(C(c2nnnn2C2CCCC2)N2CCN(Cc3ccccc3)CC2)cc1 (configuration not stated)	-	-	-	-	-	3.7µM
COc1ccc(C)cc1NC(=O)CSc1nnc(COc2ccc(C)cc2)n1Cc1ccco1	-	?	-	-	?	9.2µM
Cc1sc(NC(=O)c2ccccc2)c(C(c2ccc(Cl)cc2)N2CCN(CCO)CC2)c1C (configuration not stated)	?	-	21µM	?	?	?
NC(=O)c1nsc(C(=O)N(Cc2ccco2)C(C(=O)NCc2ccc(F)cc2)c2ccc(O)cc2)c1N (configuration not stated)	-	-	-	-	-	-
CCOCCC(=O)Nc1ccc2c(c1)c(=O)n(C)n2C/C=C/c1ccccc1	4.1µM	.	6.5µM	.	?	?
O=C(CSc1ccccc1C(=O)O)NC12CC3CC(CC(C3)C1)C2	-	-	-	-	-	-
CC1C=CCC2C(=O)N(c3cccc(C(=O)N4CCN(c5ccc(F)cc5)CC4)c3)C(=O)C12 (configuration not stated)	-	-	-	-	-	18.4µM
CC(=O)N1CCc2nc3sc(C(=O)Nc4ccc(Cl)cc4F)c(N)c3c(C(F)(F)F)c2C1	.	.	-	.	.	-
Cc1cccc(C(=O)NCC(=O)N2CC=C(c3ccccc3)CC2)c1	?	-	?	?	-	-
CCCc1nc2c3ccccc3ccn2c1Cc1ccc(C)cc1	?	.	-	.	?	-
O=C(COc1ccc(Br)cc1CNC1CCCCC1)NCCc1ccccc1	18µM	?	?	-	23µM	?
COC(=O)c1cc(NC(=O)CN(c2ccccc2OC)S(=O)(=O)c2ccccc2)ccc1Cl	-	-[9.22 µM]	-	-	-	-
Cc1ccc(OCC(=O)Nc2ccc(C(=O)OCc3cc(=O)n4ccsc4n3)cc2)cc1C	.	.	-	.	.	-
CC1=NN(C(N)=S)C(=O)C1N=Nc1ccc(S(N)(=O)=O)cc1 (configuration not stated)	-	-	-	-	-	-
N#CCCN(C(=O)Cn1nc(C(=O)O)c2ccccc2c1=O)c1ccccc1	-	-	-	-	-	-
COc1ccc(C2SCCN2C(=S)Nc2cccc(Cl)c2)cc1 (configuration not stated)	-	-	?	-	-	7.3µM
Cc1ccc2c(c1)nnn2C1CCN(S(=O)(=O)c2ccc3ccccc3c2)CC1	?	-	-	-	?	21µM
CC(O)(c1ccc(F)c(F)c1)c1nc(-c2ccc(Cl)cc2)cs1 (configuration not stated)	23.1µM	.	-	.	?	-

Compound activity from PubChem BioAssay.
